# Experimental data as given in publication PMC4336329 (PLoS ONE, 2015).
# Screen size: about 310,000 compounds; about 14,000 (4.5%) showed an effect of 50% or more. Effects have a minus sign here. This is one part of a sample in which strong results are shown more often than they occur.
# Biological target: human ether-à-go-go-related gene (hERG) potassium channel (human, UniProt Q12809)
# Assay: primary screen, population patch clamp on CHO cells stably expressing hERG; higher = less effect of the substance
# 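Further: peak tail current of the secondary pulse compared with the same well before compound.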
# Chain of human ether-à-go-go-related gene (hERG) potassium channel (Q12809 whole entry, looked up): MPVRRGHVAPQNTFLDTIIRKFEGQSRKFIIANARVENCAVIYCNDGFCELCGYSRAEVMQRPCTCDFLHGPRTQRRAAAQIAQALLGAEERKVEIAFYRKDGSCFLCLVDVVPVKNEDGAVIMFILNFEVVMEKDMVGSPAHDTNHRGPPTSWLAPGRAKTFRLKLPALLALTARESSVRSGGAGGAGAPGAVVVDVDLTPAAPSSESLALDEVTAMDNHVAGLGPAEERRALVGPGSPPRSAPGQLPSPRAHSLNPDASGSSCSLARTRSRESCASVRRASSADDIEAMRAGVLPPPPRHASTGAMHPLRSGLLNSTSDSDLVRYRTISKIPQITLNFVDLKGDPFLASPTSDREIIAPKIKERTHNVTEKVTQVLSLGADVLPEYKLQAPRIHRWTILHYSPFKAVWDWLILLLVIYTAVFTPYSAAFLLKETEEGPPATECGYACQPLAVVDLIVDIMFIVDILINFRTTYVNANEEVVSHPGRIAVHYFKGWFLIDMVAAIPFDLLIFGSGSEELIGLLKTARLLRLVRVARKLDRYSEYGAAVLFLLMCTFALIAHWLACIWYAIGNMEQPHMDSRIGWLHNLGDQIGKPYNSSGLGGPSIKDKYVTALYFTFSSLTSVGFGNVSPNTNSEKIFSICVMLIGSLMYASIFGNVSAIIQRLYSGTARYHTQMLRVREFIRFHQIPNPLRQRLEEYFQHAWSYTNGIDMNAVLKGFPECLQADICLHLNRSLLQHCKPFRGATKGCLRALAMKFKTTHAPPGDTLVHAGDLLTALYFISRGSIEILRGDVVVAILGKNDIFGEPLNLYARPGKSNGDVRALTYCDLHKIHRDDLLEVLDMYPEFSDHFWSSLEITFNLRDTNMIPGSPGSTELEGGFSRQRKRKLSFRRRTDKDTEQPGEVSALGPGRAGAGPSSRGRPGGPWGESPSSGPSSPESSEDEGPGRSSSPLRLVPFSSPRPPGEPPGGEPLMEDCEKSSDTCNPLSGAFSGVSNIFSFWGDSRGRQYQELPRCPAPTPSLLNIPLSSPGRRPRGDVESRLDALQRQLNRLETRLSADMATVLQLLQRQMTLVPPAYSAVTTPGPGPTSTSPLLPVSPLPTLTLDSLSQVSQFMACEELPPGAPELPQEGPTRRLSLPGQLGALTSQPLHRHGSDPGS
row,Compound,"hERG current change (%, negative = inhibition) at 10uM"
1,O=C(NCCCNC(=O)c1ccc(F)cc1)c1ccc(F)cc1,7.81%
2,COc1ccc(OCc2n(CC(=O)OC3CC(C)CCC3C(C)C)c3ccccc3[n+]2C)cc1.[Cl-] (centres unmarked),-76.4%
3,CN1CCN(C(=O)/C=C/c2ccc(Cl)c(Cl)c2)CC1,-23%
4,O=C(NCCCN1CCOCC1)c1ccc(CSCc2cccc(Cl)c2)o1,-64.4%
5,CC(=O)c1cc(C(=O)N2CCCC(C(=O)c3ccc(Cl)cc3)C2)cs1 (centres unmarked),-31.9%
6,COc1ccc(OC)c(NC(=O)C2C3CC4OC(=O)C2C4C3)c1 (centres unmarked),11.2%
7,CCN1CCN(C(=O)c2ccc(COc3cccc(Cl)c3)o2)CC1,-23.7%
8,O=C(CCc1nnc2ccc(N3CCCC3)nn12)Nc1cc(F)ccc1F,-50.4%
9,Cc1cc(N2CCN(S(=O)(=O)c3ccc(C)c(C)c3)CC2)c2ccccc2n1,-64.6%
10,Cn1c(SCC(=O)Nc2nccs2)nnc1-c1ccco1,-5.22%
11,O=C(CN1CCCC1)NN=C(c1ccccc1)c1ccccc1,-68.3%
12,COc1ccccc1OCC(=O)NNC(=O)C1CCN(c2ncnc3sc(C)c(C)c23)CC1,10.5%
13,CC1(c2ccccc2Cl)NC(=O)N(CC(=O)Nc2ccc(N3CCCCC3)cc2)C1=O (centres unmarked),-21.9%
14,S=c1[nH]c2ccccc2n1CCOc1ccccc1,8.28%
15,COc1ccccc1OCCNC(=O)CSC(=S)N1CCCC1,-4.17%
16,O=C(Nc1ccccc1)C1CCN(C(=O)c2ccc(Br)cc2)CC1,-59.3%
17,CCCCC1=CC2=CC(=O)C(C)(OC(=O)CC)C(=O)C2=CN1Cc1ccc2c(c1)OCO2 (centres unmarked),-55.3%
18,COc1ccc(C(=O)Nc2nc(N)n(-c3ccccc3)n2)cc1,-11.4%
19,Cn1c(CN2CCOCC2)nnc1SCC(=O)Nc1cccc(C(F)(F)F)c1,-1.04%
20,Cc1ccc(S(=O)(=O)N2CCN(C(=O)c3cc(=O)c4ccccc4o3)CC2)cc1,-55%
21,Cl.OCCN(CCO)CC(O)CN1c2ccccc2Sc2ccccc21 (centres unmarked),-12.9%
22,N#Cc1ccc(C(=O)N2CCN(S(=O)(=O)c3ccc(Br)s3)CC2)cc1,-63.5%
23,CCCc1cc(=O)c2c(O)cccc2o1,5.41%

row,Compound,"hERG current change (%, negative = inhibition) at 10uM"
1,O=C(Nc1nc2ccccc2n1Cc1ccccc1)c1ccco1,20.2%
2,CCOc1ccc(NC(=S)N(CCN2CCOCC2)Cc2cc3cc4c(cc3[nH]c2=O)OCO4)cc1,-34.6%
3,CCCCCCC(=O)N1C/C=C\C(c2ccc(OC)cc2)N(Cc2ccc(F)cc2)C(=O)C1 (centres unmarked),-43.7%
4,Cc1ccc(OCC(=O)Nc2ccc3c(c2)nc(CCN2CCC(C)CC2)n3C)cc1,-70.6%
5,CCOC(=O)c1ccc(NC(=O)CCc2nc(-c3ccc(C)cc3)no2)cc1,5.14%
6,N#Cc1ncccc1CCc1cccc(Cl)c1,-11.1%
7,O=C(CC1(O)C(=O)Nc2ccccc21)c1ccc2c(c1)OCO2 (centres unmarked),-3.95%
8,CCc1sc(C(=O)N2CCC3(CC2)OCCO3)cc1Br,-7.08%
9,O=C(CN1CCN(C(=O)c2ccco2)CC1)Nc1cccc(S(=O)(=O)N2CCCC2)c1,-16.2%
10,O=[N+]([O-])c1ccc(C(O)CNC(=S)Nc2ccccc2)cc1 (centres unmarked),-11.6%
11,C=CCNc1nc2c(c(=O)[nH]c(=O)n2C)n1CCCc1ccccc1,-4.44%
12,CNC(=S)N(CCc1c(C)[nH]c2ccc(OC)cc12)Cc1cccnc1,9.25%
13,CC(=O)Nc1cccc(C(=O)OCc2csc(CC(=O)Nc3ccccc3C)n2)c1,-14%
14,CC1CCC(NC(=O)c2ccc3snnc3c2)CC1 (centres unmarked),21.3%
15,CC(C)(C)c1ccccc1NC(=O)COC(=O)CN1C(=O)NC2(CCCC2)C1=O,15.8%
16,CCN(CC)CCCn1c2c(c(SCC(=O)Nc3ccc4c(c3)OCCO4)nc1=O)CCC2,-43.4%
17,Cc1cccc(CNC(=O)c2ccc(NC(=O)C3=CSCCO3)cc2)c1,5.08%
18,COc1cccc(CNC(=O)CCC2CCCN(Cc3cc4ccccc4o3)C2)c1 (centres unmarked),-75.6%
19,CCN(CC)S(=O)(=O)c1ccc(Oc2cccc(C(C)=O)c2)nc1,-65.5%
20,CCCCCCn1c(=O)c(C(=O)Nc2cnccn2)c(O)c2ccccc21,1.2%
21,Cc1ccc(C)c(OCCCC(=O)Nc2nccs2)c1,12.9%
22,COc1ccc(NC(=O)C2CCCO2)cc1 (centres unmarked),-0.956%
23,Cc1ccc(Cl)cc1N1CCN(CC(=O)Nc2ccc3[nH]c(=O)[nH]c3c2)CC1,11.1%

row,Compound,"hERG current change (%, negative = inhibition) at 10uM"
1,CCC1(c2ccccc2)NC(=O)N(CC(=O)Nc2cc(S(=O)(=O)N3CCCCC3)ccc2OC(C)C)C1=O (centres unmarked),-5.02%
2,COc1ccc(S(=O)(=O)N2CCN(CC(O)COc3ccc(C#N)cc3)CC2)cc1OC (centres unmarked),-46.9%
3,C[C@H]1CN=C2N(CCNC(=O)CCC3CCCCC3)[C@H](Cc3ccc(O)cc3)CN21,9.65%
4,CCOC(=O)c1cnc2c(C)cccc2c1Nc1cccc(C(=O)O)c1.Cl,-8.37%
5,CCOc1ccccc1-c1nnc(SCC(=O)NC2CC3CCC2C3)n1CC (centres unmarked),-3.89%
6,Cl.N=c1n(CCCOc2ccc(Br)cc2)c2ccccc2n1CC(N)=O,-44.7%
7,Cc1nc(N2CCN(c3ccccn3)CC2)c2c(C)c(C(=O)Nc3ccc(F)c(Cl)c3)sc2n1,14.2%
8,CCCCC(c1nnnn1C(C)C)N1CCN(C(=O)c2ccco2)CC1.Cl (centres unmarked),-18.9%
9,CCOCCCN=Cc1c(O)n(Cc2ccccc2)c(=O)[nH]c1=O,-4.85%
10,Cc1ccc(-c2nnc(N3CCN(C(=O)COc4cccc(C)c4)CC3)c3ccccc23)cc1,-54.6%
11,C=CCn1c(SCC#N)nc2sc(CC)cc2c1=O,-16.5%
12,CC(C)(C)NC(=O)NC(=O)COC(=O)c1cccc(F)c1,-1.01%
13,Clc1ccc(Nc2ccc(NCc3ccccc3)nn2)cc1,-37.8%
14,CCOC(=O)C(O)(CCC(O)(C(=O)OCC)C(=O)OCC)C(=O)OCC,5.85%
15,CCc1cccc(NC(=S)N(CCOC)C(C)c2ccco2)c1 (centres unmarked),-2.48%
16,O=C1C2CCCN2C(c2ccccc2)N1c1nccs1 (centres unmarked),17.7%
17,COC(=O)Cc1cc(=O)oc2cc(O)ccc12,5.29%
18,COc1cc(/C=C/C(=O)OCC(=O)Nc2cc(C(F)(F)F)ccc2N2CCOCC2)ccc1O,-0.592%
19,CC(C)Oc1ccccc1OCCN(C)C.O=C(O)C(=O)O,6.22%
20,O=C1CN(S(=O)(=O)c2cccc(Cl)c2Cl)c2ccccc2N1,3.58%
21,CC(C)CCNC(=O)CN(Cc1ccc2c(c1)OCO2)C(=O)CCC(=O)Nc1ccccn1,-70.7%
22,C=C(C)CSc1nnc([C@H](CCSC)NC(=O)OC(C)(C)C)o1,-14.3%
23,CC(NC(=O)COc1ccc(S(=O)(=O)N2CCOCC2)cc1)c1ccccc1 (centres unmarked),-4.63%

row,Compound,"hERG current change (%, negative = inhibition) at 10uM"
1,CCNc1nc(NCC)nc(NS(=O)(=O)c2ccc(N)cc2)n1,22.7%
2,COc1ccc(C(C)(C)C)cc1NC(=O)c1cc(S(=O)(=O)N(C)C)ccc1N1CCCC1,-60%
3,CN(C)c1ccc(C(=O)Nc2ccc(S(=O)(=O)NC3=NCCCCC3)cc2)cc1,-5.38%
4,COc1ccccc1NC(=O)CN1C(=O)NC2(CCCCCCC2)C1=O,1.08%
5,C/C(N)=C(/C#N)C(=O)COC(=O)[C@@H](NC(=O)c1ccccc1Cl)C(C)C,4.16%
6,Cc1cc(Nc2c(C)cccc2C)n2nc(C)nc2n1,3.66%
7,CCN(Cc1ccccc1)S(=O)(=O)c1cc(C(=O)O)ccc1OC,14.1%
8,N#C/C(=C(/O)c1ccc(Cl)cc1)c1nc2ccccc2[nH]1,7.3%
9,CCOC(=O)c1ccc(NC(=O)c2cccc3c2C(=O)N(CC2CCCO2)C3)cc1 (centres unmarked),-2.27%
10,CN1CCc2c(n(CC(O)CN3CCN(CCO)CC3)c3ccccc23)C1=O.Cl (centres unmarked),2.24%
11,O=C(NCCN1CCOCC1)c1ccc(CSCc2cccc(Cl)c2)o1,-43.7%
12,CC1CCCCN1CCNc1nc(=S)[nH]c2ccccc12 (centres unmarked),-67.5%
13,Cl.O=C(CN1CCOCC1)c1ccc(Br)cc1,18%
14,CC(C)n1cc(CN2CCC(n3nccc3NC(=O)Cc3ccccc3)CC2)cn1,7.82%
15,Cc1cc(C)c(OCCCNC2CCCC2)c(Br)c1.O=C(O)C(=O)O,-34.5%
16,COC(=O)c1ccc(COc2ccc(CNCc3ccc(Cl)cc3)cc2)cc1,-0.414%
17,CCC(=O)N1CCN(c2ccc(NC(=S)NC(=O)COc3ccccc3)cc2)CC1,-21.6%
18,COc1ccc(/C=N/NC(=O)c2cccc([N+](=O)[O-])c2)cc1OS(=O)(=O)c1ccc(C)cc1,-16.1%
19,CS(=O)(=O)Nc1ccc(C(=O)Nc2ccc(S(=O)(=O)N3CCCCC3)cc2)cc1,-13.8%
20,CC1CC(C)CN(CCCNC(=O)c2nn(C)c3c2CS(=O)(=O)c2ccccc2-3)C1 (centres unmarked),-64.2%
